Source: PubChem BioAssay
A selection: hits, their analogues and other compounds. The true share with any hit is near 19%.
Pf growth 96h – inhibits malaria parasite growth, 96 h | hit rate 6.9% among 320,000 | Potency, µM (series often up to 28.7 µM), inactives show top-dose activity change, negative = inhibition, most hits filed as inhibitors | AID 504834 | P. falciparum luciferase reporter growth, 96 h; also: potency is read from the fitted curve at half-maximal effect; % is scaled to controls: 0 for no effect and ±100 for the full control effect
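96 h incubation, 37 C, 5% CO2, of luciferase-reporter P. falciparum-infected RBCs (2% hematocrit, 0.05% parasitemia final) with test compounds; endpoint luminescence.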
MARV entry inh – inhibitors of Marburg virus binding or cell entry | Marburg virus pseudotyped entry inhibition, cell reporter | Potency, µM (titrated, usually from 37.8 µM), inactives show at the top dose activity change, negative = inhibition, actives largely listed as inhibitors | hit rate 1.8% among 300,000 | AID 540276; calls by dose curve; tested in HEK293 cells; also: potency is read from the fitted curve at half-maximal effect; % is scaled to controls: 0 for no effect and ±100 for the full control effect
Pf growth 48h – P. falciparum growth inhibition at 48 hours (one generation); AID 504832; Potency, µM (doses to about 28.7 µM), for the others: top-dose activity change, negative = inhibition, usual class: inhibitors; hit rate 5.9% among 310,000; P. falciparum luciferase growth in erythrocytes, 48 h; also: potency is read from the fitted curve at half-maximal effect; % is scaled to controls: 0 for no effect and ±100 for the full control effect
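Erythrocytes infected with P. falciparum carrying an integrated firefly luciferase reporter (2% hematocrit, 0.1% parasitemia final) were exposed to compounds in RPMI 1640 with 0.5% Albumax at 37 C, 5% CO2. Growth inhibition was scored as reduced luminescence.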
CHX counter – affects cycloheximide protein synthesis inhibition readout, counter-screen. cell reporter, cycloheximide protein synthesis inhibition counterscreen. max response, %. hit rate 12% among 300,000; in the data active = max response mostly above about 13%, no sharp cut-off; inactive = mostly below about 14%; also: read at 38.3 µM for the half of the compounds with a filed dose; 0% is about no effect
LASV entry inh – inhibitors of Lassa virus binding or cell entry; Lassa virus pseudotype entry inhibition, cell reporter; Potency, µM (titrated, usually from 37.9 µM), without a hit: at the highest dose activity change, negative = inhibition, hits mostly inhibitors; hit rate 1.2% among 300,000; AID 540256; calls by dose curve; tested in HEK293 cells; also: potency is read from the fitted curve at half-maximal effect; % is scaled to controls: 0 for no effect and ±100 for the full control effect; nearly all actives have a fitted effect of over 50% in size
Shiga inhibitor – blocks Shiga toxin action in Vero cells; Vero cells, Shiga toxin protein synthesis inhibition reporter; inhibition, % at 38.7 µM; hit rate 9.2% among 290,000; in the data active = inhibition mostly above about 28%, no sharp cut-off; inactive = mostly below about 43%; also: 0% is about no effect
* hit, by the source's call; i = inactive; u = inconclusive; x = no result given; ! = repeats disagree; [ ] = remark or other dose. Unless noted, calls follow the shape of the dose curve; as a rule, active = well fitted inhibition curve with a large enough effect; inconclusive = small, poorly fitted or top-dose-only effect, or another doubt; inactive = no such curve, though single readings can be large or run the other way.

SMILES	Pf growth 96h	MARV entry inh	Pf growth 48h	CHX counter	LASV entry inh	Shiga inhibitor
CC(O)COc1ccc(/C(=N/O)c2ccccc2)cc1 (configuration not stated)	-8.7%	u	33.1%	1.3	13.6%	9.5
COc1cc2cc(C(=O)Nc3ccccc3)c(N)nc2cc1OC	u	-26.5%	2.33µM*	-3.4	-0.6%	-11.1
Fc1cccc(F)c1/C=C/c1ccc2ccccc2n1	125.8%	u	87.8%	24.1*	u	53.6*
NS(=O)(=O)c1ccc(CCNC(=O)c2ccc3ccccc3n2)cc1	23.0%	5.9%[46.1 µM]	33.2%	33.7*	u	45.0*
COc1cccc(C(=O)NC2=NCCS2)c1	i	-29.7%	407.1%	29.3*	-26.6%	41.5*
Fc1ccccc1NC(=S)N1CCOCC1	45.9%	x	-3.0%	9.6	x	-6.1
Cc1cccc(NC(=O)c2c(O)c3cccc4c3n(c2=O)CCC4)n1	-18.5%	x	8.5%	-4.5	x	-0.4
COC(=O)c1sc2nc3c(cc2c1N)COC(C)(C)C3	21.8%	4.5%	173.4%	79.8*	u	198.3*
COc1cccc2sc(Nc3nc4ccc(NC(C)=O)cc4s3)nc12	u	7.31µM*	u	21.8*	u	44.0*
Cc1cc(C)cc(NC(=O)c2ccc(S(=O)(=O)N(C)CC3CCCO3)cc2)c1 (configuration not stated)	2.62µM*	u	u	-1.7	-11.0%	-4.6
COc1ccc(-n2nc(C(=O)NCC(=O)NC(C)C)c3ccccc3c2=O)cc1	21.1%	1.4%[46.1 µM]	-16.6%	2.2	-9.5%[46.1 µM]	-7.2
CCC(=O)N1CCc2cc(Br)cc(S(=O)(=O)N3CCCC(C(=O)NC(C)(C)C)C3)c21 (configuration not stated)	u	u	1.17µM*	12.8	10.9%	21.1
Cc1ccc(S(=O)(=O)c2nnn3c2nc(NCCCN2CCCC2=O)c2ccccc23)cc1C	u	u	u	-2.2	u	1.3
COc1ccc(C)cc1NC(=O)Nc1cccc(C(=O)O)c1	u	u	7.7%	5.6	u	-3.7
COc1ccccc1NC(=O)CN(c1ccc(C(C)C)cc1)S(=O)(=O)c1c(C)noc1C	x	-34.4%[46.1 µM]	x	x	-22.8%[46.1 µM]	x
S=C(NCc1ccccc1)NC1CCCc2ccccc21 (configuration not stated)	u	u	-11.1%	1.8	12.0%	-14.6
Cc1c(Cl)cccc1NC(=O)c1cc(-c2ccco2)on1	168.4%	11.5%[46.1 µM]	42.3%	36.1	0.1%	53.6*
O=C(O)c1ccc(CN2C(=O)c3cccc4c([N+](=O)[O-])ccc(c34)C2=O)cc1	31.1%	u	20.7%	6.4	-28.6%[46.1 µM]	-7.1
CC(C)(C)c1ccc(S(=O)(=O)N2CCC(CO)(CC3CCCCO3)CC2)cc1 (configuration not stated)	u	u	2.33µM*	-0.9	u	-4.6
N#C/C(=C/c1ccc(O)c(O)c1)C(=O)NCc1ccc(Cl)cc1	-4.4%	-27.6%[46.1 µM]	-29.2%	5.3	u	-8.3
NC(=O)c1c(NC(=O)c2ccc(F)cc2)sc2c1CCC2	6.1%	u	131.2%	52.8*	-8.3%[46.1 µM]	45.1*
COc1ccc(O)c(/C=N/NC(=O)c2cccc(N3CCCC3=O)c2)c1	33.2%	u	u	2.8	u	17.7
CC(C)(C)C(=O)Nc1ccc(S(=O)(=O)c2ccc(NC(=O)C(C)(C)C)cc2)cc1	x	12.5%	u	0.4	2.6%	-5.0
Cn1c(/C=C/c2ccccc2)nc2ccccc2c1=O	-19.1%	u	17.5%	27.9*	9.4%	57.0*
OCC1(Cc2ccc(Cl)cc2)CCN(Cc2ccccc2F)CC1	u	u	13.1µM*	0.7	-0.8%[46.1 µM]	-9.9
SMILES	Pf growth 96h	MARV entry inh	Pf growth 48h	CHX counter	LASV entry inh	Shiga inhibitor
Cc1ccc2nc(C(=O)N3CCc4c([nH]c5ccccc45)C3c3ccccn3)cn2c1 (configuration not stated)	9.28µM*	-2.4%[46.1 µM]	10.7%	-3.8	-12.3%	-9.7
CCOc1ccccc1CNC(=O)CCc1cn(CC)c2ccccc12	3.2%	x	14.7µM*	-3.7	x	-13.6
Fc1ccc(Cc2nnc(-c3cccs3)o2)cc1	u	x	46.7%	32.5*	x	43.4*
Cc1cc(-n2c(C)cc(C(=O)CN3C(=O)NC4(CCCC4)C3=O)c2C)no1	7.0%	-1.4%	u	26.8*	14.4%	22.9
O=C(NC(=S)Nc1ccc(S(=O)(=O)Nc2nccs2)cc1)C1CC1	-8.2%	x	-3.5%	-5.4	x	6.9
O=C(O)CCCC(=O)OCCCCc1cccs1	5.22µM*	2.4%	17.9%	-6.6	7.9%	-17.4
Cc1ccc(NC(=O)COc2ccccc2C(N)=O)cc1S(=O)(=O)N1CCCCCC1	4.65µM*	x	u	x	x	x
Cc1nnc(NC2=NCCC2)s1	x	-6.8%[46.1 µM]	u	1.2	0.8%	-9.2
COc1ccc(CNC(=S)Nc2ccc3nc(N4CCN(C)CC4)cc(C)c3c2)cc1	u	u	u	-6.9	u	-17.3
CC(=O)Nc1ccc(N/C=C/C(=O)c2ccccc2)cc1	2.0%	-12.3%	144.4%	37.4*	u	53.3*
COc1ccc2cc(C(=O)CS(=O)(=O)c3ccccc3)c(=O)oc2c1	11.7µM*	x	-3.2%	20.6	x	25.0
COc1cc(/C=N/NC(=O)Cc2c[nH]c3ccccc23)cc(OC)c1OC	19.8%	-27.3%	-13.9%	1.5	u	24.4
Cc1cc(Cl)ccc1OCc1nc(-c2ccc(-n3cccc3)cc2)no1	x	9.1%[46.1 µM]	x	x	u	x
CCC1=[N+](CC(=O)c2ccc(Br)cc2)CCn2c(C)ccc21	u	x	5.86µM*	15.0*	x	52.4*
CCOC(=O)c1cnc2c(ccc3ccccc32)c1Nc1ccc(OC)c(OC)c1	x	u	x	x	-17.5%[46.1 µM]	x
O=C(O)c1ccc(S(=O)(=O)c2ccc3c(c2)C(=O)N(c2ccccc2[N+](=O)[O-])C3=O)cc1	13.1µM*	19.2%	5.5%	-1.2	22.9%	-33.2
COn1c(-c2ccccc2)nc2ccc(Cl)cc21	49.8%	u	31.8%	31.0*	6.0%	71.9*
NS(=O)(=O)c1ccc(CCNC(c2ccccc2)c2ccccc2)cc1	11.3%	u	10.4%	-7.0	-20.2%	-5.0
CCCCn1c(=N)n(CCCOc2ccc(F)cc2)c2ccccc21	x	10µM*	x	x	u	x
O=C(N/N=C/c1cc2c(cc1[N+](=O)[O-])OCO2)c1ccc2c(c1)OCO2	-28.5%	-15.6%[46.1 µM]	18.3%	1.9	x	12.9
COc1cccc(NC(=S)Nc2cccnc2)c1	-10.3%	7.1%	37.0%	8.0	-2.3%	22.0
CC(C)CNC(=O)c1coc(=O)c(Br)c1	x	u	u	6.4	16.4µM*	3.1
O=C(c1ccc(O)cc1)c1ccc(Cl)cc1	37.9%	10.9%	5.1%	21.4*	-1.2%	35.8
CCCCN1C(=O)NC(=O)C2(Cc3c(nc4ccccn4c3=O)N3CCc4ccccc4C32)C1=O (configuration not stated)	-56.9%	-24.9%	u	-0.8	-4.2%	50.0
